# Reference: PubChem BioAssay
# The source made the active and inactive calls. Unless noted, how the calls were made is not given here.
# Legend:
# [1] = compound effects on lung adenocarcinoma cell viability – A549, calcein-AM fluorescence, 48 h, basal, profiling panel (AID 1162); settings: higher = more signal; further: test concentration not given here
# [2] = compound effects on differentiated 3T3-L1 adipocyte viability – cell-based, 3T3-L1 adipocytes, calcein-AM fluorescence, 48 h, basal, profiling panel (AID 1163); settings: 3T3-L1 adipocytes viability, higher = more signal; further: test concentration not given here
# [3] = compound effects on hepatocellular carcinoma cell viability – HepG2, calcein-AM fluorescence, 48 h, basal, profiling panel (AID 1164); settings: higher = more signal; further: test concentration not given here
# [4] = compound effects on multiple myeloma cell viability – MM1S, calcein-AM fluorescence, 48 h, basal, profiling panel (AID 1165); settings: higher = more signal;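 further: viability of MM1S multiple myeloma cells under basal unstimulated conditions; test concentration not given here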
# [5] = calcein-AM signal in unstimulated myeloma cells – cell-based, calcein-AM fluorescence, 48 h, PK04 Diversity Set, profiling panel (AID 1166); settings: RPMI8226 myeloma viability, higher = more signal;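 further: cells grown under basal conditions without added stimulus; test concentration not given here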
# [6] = JC-1 mitochondrial signal, unstimulated HepG2 cells – cell-based, JC-1 fluorescence, 24 h, 100 nL compound, profiling panel (AID 1167); settings: HepG2 mitochondrial potential, higher = more signal; further: test concentration not given here
# [7] = JC-1 mitochondrial signal, unstimulated adipocytes – cell-based, JC-1 fluorescence, 3T3-L1 adipocytes, 24 h, 100 nL compound, profiling panel (AID 1168); settings: JC-1 mitochondrial fluorescence, higher = more signal, called active from +8 up or from −8 down; further: test concentration not given here
# [8] = JC-1 mitochondrial signal, unstimulated myeloma cells – cell-based, JC-1 fluorescence, RPMI8226, 24 h, 100 nL compound, profiling panel (AID 1169); settings: JC-1 mitochondrial potential fluorescence, higher = more signal; further: test concentration not given here
# [9] = JC-1 mitochondrial signal, unstimulated MM1S myeloma – cell-based, JC-1 fluorescence, 24 h, 100 nL compound, profiling panel (AID 1170); settings: MM1S mitochondrial potential, higher = more signal; further: test concentration not given here
# [10] = resazurin metabolic signal in A549 cells – cell-based, resazurin fluorescence, 24 h, PK04 Diversity Set, profiling panel (AID 1171); settings: A549 viability, higher = more signal, called active from +8 up or from −8 down; further: test concentration not given here
# [11] = resazurin metabolic signal in HepG2 cells – cell-based, resazurin fluorescence, 24 h, PK04 Diversity Set, profiling panel (AID 1172); settings: HepG2 viability, higher = more signal; further: test concentration not given here
# [12] = budding yeast growth changes without added modifier – OD600, strain BY4716, 24 h, basal condition, primary screen (AID 1173); settings: S. cerevisiae BY4716 growth, OD600, 24 h; higher = more signal, called active from +8 up or from −8 down
# [13] = viability profiling in MM1S myeloma cells – cell-based, resazurin fluorescence, basal, 24 h, PK04 Diversity Set, profiling panel (AID 1174); settings: higher = more signal, called active from +8 up or from −8 down; further: test concentration not given here
# [14] = target: Dihydroorotate dehydrogenase (quinone), mitochondrial (Plasmodium falciparum (isolate 3D7)) (UniProt Q08210); assay: inhibition of P. falciparum DHODH – biochemical, C-terminal His tag, absorbance 600 nm, primary screen (AID 1175); settings: PfDHODH enzyme, DCIP absorbance 600 nm; higher = more signal, called active from +8 up or from −8 down;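 further: recombinant parasite enzyme with a five histidine tag at its C terminus; test concentration not given here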
# Dihydroorotate dehydrogenase (quinone), mitochondrial (Plasmodium falciparum (isolate 3D7)), sequence (Q08210 whole entry, looked up): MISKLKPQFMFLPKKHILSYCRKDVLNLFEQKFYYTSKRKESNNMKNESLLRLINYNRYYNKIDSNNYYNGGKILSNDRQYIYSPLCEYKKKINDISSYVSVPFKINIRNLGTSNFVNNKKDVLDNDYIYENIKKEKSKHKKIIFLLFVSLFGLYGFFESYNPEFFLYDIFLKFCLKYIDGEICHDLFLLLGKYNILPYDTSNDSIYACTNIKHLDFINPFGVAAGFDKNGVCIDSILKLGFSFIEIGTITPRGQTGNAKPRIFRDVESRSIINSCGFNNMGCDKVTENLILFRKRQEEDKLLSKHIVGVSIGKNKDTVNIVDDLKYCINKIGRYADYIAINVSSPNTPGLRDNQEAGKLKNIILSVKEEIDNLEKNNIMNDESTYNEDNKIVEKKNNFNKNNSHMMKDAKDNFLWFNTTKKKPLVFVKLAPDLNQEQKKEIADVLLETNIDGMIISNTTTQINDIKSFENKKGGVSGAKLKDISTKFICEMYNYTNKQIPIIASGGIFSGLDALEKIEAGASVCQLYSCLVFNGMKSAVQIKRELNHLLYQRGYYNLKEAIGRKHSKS
# [15] = inhibition of PAO1 biofilm formation – strain PAO1, LB-PBS medium, absorbance 600 nm, primary screen (AID 1176); further: test concentration not given here; settings: P. aeruginosa PAO1 growth/biofilm, A600, 12 h; higher = more signal
# [16] = growth modulation of vineyard yeast isolate – strain RM11-1a, OD600, basal, 24 h, primary screen (AID 1177);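 further: cultures grown under basal conditions with no added stressor; test concentration not given here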; settings: S. cerevisiae RM11-1a growth, OD600, 24 h; higher = more signal, called active from +8 up or from −8 down
# [17] = growth of efflux-deficient E. coli DRC39 – strain DRC39, OD650, 24 h, E. coli filamentation inducers, primary screen (AID 1178);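 further: growth measured as culture turbidity by optical density at 650 nm; test concentration not given here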; settings: E. coli DRC39 acrAB, higher = more signal, called active from +8 up or from −8 down
# [18] = growth of efflux-deficient E. coli DRC39 – strain DRC39, OD650, 48 h, E. coli filamentation inducers, primary screen (AID 1179);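 further: screen aims at cell division blockers that make cells filament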; settings: E. coli DRC39 delta-acrAB growth, higher = more signal, called active from +8 up or from −8 down
# [19] = viability profiling in RPMI8226 myeloma cells – cell-based, resazurin fluorescence, basal, 24 h, PK04 Diversity Set, profiling panel (AID 1180); settings: higher = more signal;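 further: RPMI8826 multiple myeloma cell line at 5000 cells per well; test concentration not given here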
# [20] = target: E3 ubiquitin-protein ligase XIAP (Homo sapiens) (UniProt P98170); assay: small molecules binding XIAP protein – biophysical, small-molecule microarray, fluorescence 635 nm, primary screen (AID 1181); settings: higher = more signal;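 further: score merges 667 nm emission and signal to noise over triplicate slides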
# E3 ubiquitin-protein ligase XIAP (Homo sapiens), sequence (P98170 whole entry, looked up): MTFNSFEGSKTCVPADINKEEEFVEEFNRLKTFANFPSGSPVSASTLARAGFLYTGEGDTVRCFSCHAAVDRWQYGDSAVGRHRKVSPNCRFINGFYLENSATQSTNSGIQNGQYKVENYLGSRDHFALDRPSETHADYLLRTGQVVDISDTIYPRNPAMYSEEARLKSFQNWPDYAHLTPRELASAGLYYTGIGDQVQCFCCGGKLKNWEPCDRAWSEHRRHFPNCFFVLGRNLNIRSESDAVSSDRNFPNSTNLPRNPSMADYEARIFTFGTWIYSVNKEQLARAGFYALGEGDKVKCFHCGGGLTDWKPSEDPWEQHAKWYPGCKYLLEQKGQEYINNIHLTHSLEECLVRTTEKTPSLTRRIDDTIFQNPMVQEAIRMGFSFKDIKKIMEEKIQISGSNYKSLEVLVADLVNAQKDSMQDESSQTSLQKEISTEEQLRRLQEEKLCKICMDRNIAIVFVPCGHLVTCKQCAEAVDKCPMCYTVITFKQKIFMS
Compound,z-score [1],z-score [2],z-score [3],z-score [4],z-score [5],z-score [6],z-score [7],z-score [8],z-score [9],z-score [10],z-score [11],z-score [12],z-score [13],composite z-score [14],z-score [15],z-score [16],z-score [17],z-score [18],z-score [19],composite z-score [20]
CCCC=C(CCC)[C@@H](NC(=O)c1ccc(C(F)(F)F)cc1)c1ccc(C(F)(F)F)cc1,-1.88,-0.0493,-0.751,-1.53,-3.65,4.85,0.216 (inactive),-0.235,-0.678,0.949 (inactive),0.706,2.01 (inactive),0.126 (inactive),0.256 (inactive),0.219 (inactive),2.66 (inactive),-0.101 (inactive),0.0205 (inactive),-1.9,1.11
[N-]=[N+]=Nc1ccccc1[C@@H]1OC(c2ccc(OCCCO)cc2)=N[C@]1(Cc1ccccc1)C(=O)NCCN1CCOCC1,-0.975,1.29,-0.876,-2.37,-4.18,0.153,-0.0447 (inactive),-1.26,-0.469,-0.908 (inactive),-0.158,-2.57 (inactive),-1.37 (inactive),0.417 (inactive),-0.441 (inactive),-0.158 (inactive),0.826 (inactive),-0.382 (inactive),-1.73,-0.0663
CCN(CC)c1ccc(N2CC=CC34O[C@@H]5C=CCCOC(=O)C5[C@H]3C(=O)N(C(C)CO)[C@@H]4C2=O)cc1 (stereo not given in full),-0.0735,-0.456,0.316,0.241,0.333,0.408,0.0389 (inactive),-0.487,0.0276,0.586 (inactive),0.452,-0.315 (inactive),0.172 (inactive),-0.0558 (inactive),0.398 (inactive),0.126 (inactive),-0.491 (inactive),-0.693 (inactive),0.399,0.741
CCOC(=O)C1=C[C@@H](C(C)(C)C)N(S(=O)(=O)c2ccc(C)cc2)[C@H]1c1ccc(C#N)cc1,-0.368,-0.316,-1.12,-2.79,-2.17,1.63,-0.398 (inactive),-0.372,-0.555,1.69 (inactive),-0.718,2.25 (inactive),-0.153 (inactive),-0.158 (inactive),0.16 (inactive),1.56 (inactive),-0.264 (inactive),-0.361 (inactive),-1.22,-0.0559
O=C1C2C=CC(C(O)c3ccc([N+](=O)[O-])cc3)N(Nc3ccccc3F)C2C(=O)N1c1ccccc1 (stereo not given),-0.353,-0.923,-1.16,0.375,-0.958,-1.5,-2.27 (inactive),-0.268,-0.127,-0.364 (inactive),-0.54,-1.45 (inactive),-0.348 (inactive),0.15 (inactive),1.19 (inactive),0.646 (inactive),-0.892 (inactive),-0.591 (inactive),-0.608,0.0049
COc1ccc([Si](C)(C)[C@@H]2[C@@H](CC(=O)N3Cc4ccccc4C[C@H]3CO)O[C@]3(C(=O)N(Cc4cccc(N5CCOC5=O)c4)c4ccccc43)[C@H]2C)cc1,-1.43,1.69,-0.443,-2.51,-3.32,-0.0282,0.192 (inactive),-1.16,-1.01,-2.45 (inactive),-1.02,-0.238 (inactive),-2.17 (inactive),0.314 (inactive),0.79 (inactive),1.64 (inactive),-0.742 (inactive),-0.655 (inactive),-2.05,-0.13
CN(C)CCCC[C@@H]1NC(=O)[C@H]2C[C@@H](C(=O)O)[C@@H](c3ccc(O)cc3)N2C1=O,0.151,1.73,0.326,-1.24,-0.817,-0.0533,0.419 (inactive),-0.693,0.38,-0.569 (inactive),-0.401,-1.23 (inactive),0.41 (inactive),-0.676 (inactive),1.5 (inactive),-0.304 (inactive),0.679 (inactive),-0.454 (inactive),-0.34,2.02
O=C(O)[C@H](Cc1ccccc1)n1cc(C2(O)CCCCC2)nn1,-0.53,-1.54,0.105,-0.364,-0.361,-1.14,-0.569 (inactive),0.791,-0.417,0.0465 (inactive),-0.466,-0.415 (inactive),-0.625 (inactive),-1.6 (inactive),0.055 (inactive),-0.563 (inactive),-0.128 (inactive),-0.477 (inactive),-0.88,-0.0668
